“And” between values parts separate entries of the source, which are not always exact repeats. Identical values can stand only once. The panel holds about 83,000 compounds, 20% with a hit somewhere; the sample as a whole holds those more often.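 A percent growth of 40 corresponds to 60% growth inhibition; 0 means no net growth; -100 means all cells died. Active threshold: below 10.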 The source made the active and inactive calls.
test system: MDA-MB-468 breast; assay: NCI-60 one-dose screen, 48 h (100 = growth as untreated, 0 = no growth, -100 = all killed); settings: 10 µM unless noted

Row | SMILES | growth
1 | COc1cc(OC)c(S(=O)(=O)N(CCCl)CCCl)cc1C(=O)/C=C/c1ccc(Cl)cc1 | 47.6% (inactive)
2 | CO[C@H](C(=O)O)[C@@H]1Cc2cc3cc(OC4CC(OC5CC(O)C(O)C(C)O5)C(O)C(C)O4)c(C)c(O)c3c(O)c2C(=O)[C@H]1OC1CC(OC2CC(OC3CC(C)(O)C(O)C(C)O3)C(O)C(C)O2)C(O)C(C)O1 (stereo not given in full) | -16.7% (active)
3 | CCCCN(CCCC)P(=O)(Oc1ccccc1)Oc1ccccc1 | 39.2% (inactive)
4 | C[C@@H]1C[C@@]2(C)[C@@H](CC[C@@H]3[C@@H]2CC[C@]2(C)C(=O)CC[C@@H]32)CC1=O | 95.4% (inactive)
5 | O=C(CI)Nc1ccc(Br)cc1 | 79.1% (inactive)
6 | CC(=O)Nc1ccc(Cc2ccc(NC(C)=O)cc2)cc1 | 95.6% (inactive)
7 | COc1ccc(Nc2ccc([N+](=O)[O-])cc2[N+](=O)[O-])cc1CN(CCCl)CCCl | 10.1% (inactive)
8 | CC(C)(C)C(=O)OCOP(=O)(OCOC(=O)C(C)(C)C)C1CCCN(O)C1=O (stereo not given) | -8.03% (active)
9 | Clc1ccc(CO/N=C(\Cn2ccnc2)c2ccc(Cl)cc2Cl)c(Cl)c1 | -24.5% (active)
10 | O=[N+]([O-])c1cc([N+](=O)[O-])c(Nn2c3ccccc3c3ccccc32)c([N+](=O)[O-])c1 | -8.42% (active)
11 | CC(=O)O[C@H]1C(=O)[C@@]2(C)[C@H]([C@H](OC(=O)c3ccccc3)[C@]3(O)C[C@H](OC(=O)[C@H](OC(=O)OC[C@H]4COC(C)(C)O4)[C@@H](NC(=O)c4ccccc4)c4ccccc4)C(C)=C1C3(C)C)[C@]1(OC(C)=O)CO[C@@H]1C[C@@H]2O | -16.3% (active)
12 | CCCCCCCCCCOc1ccc(C(=O)Oc2ccc(CSP3(=O)OCC4OC(n5ccc(=O)[nH]c5=O)C(F)C4OP(=O)(O)OCC4OC(n5cnc6c(N)ncnc65)C(F)C4O3)cc2)cc1 (stereo not given) | 115% (inactive)
13 | CCC(=O)OC1CCn2c1nc1c2C(=O)C(C)=C(N2CC2)C1=O (stereo not given) | 44.3% (inactive)
14 | NS(=O)(=O)c1nc[nH]c1[N+](=O)[O-] | 103% (inactive)
15 | CCCCCSC1C2C(=O)C(Br)=CC13CCNc1c(O)c4c5c(c13)=[N+]2CCC=5C=N4 (stereo not given) | -30.5% (active)
16 | CC1(C)N=C(N)N=C(N)N1c1ccc(CCCCc2ccc(Cl)cc2S(=O)(=O)F)c(Cl)c1 | -22.1% (active)
17 | COc1cc(C)c(-c2ccc(OC)c(=O)cc2C)c(OC)c1OC | 33.8% (inactive) and 77.1% (inactive)
18 | COC1CC2C=C(C)/C=C/C=C/C(=O)NC(c3ccccc3)C/C=C/CCC(O)CC(=O)C2=C1O (stereo not given) | -50.7% (active)
19 | O=CN1N=C(c2ccc3c(c2)OCO3)CC1c1sc(N(CCCl)CCCl)nc1Cl (stereo not given) | 90.9% (inactive)
20 | COC(=O)[C@H](C[C@H](Cc1ccccc1)NC(=O)c1csc([C@@H](C[C@H](C(C)C)N(C)C(=O)[C@@H](NC(=O)[C@H]2CCCCN2C)C(C)C)OC(C)=O)n1)NC(=O)OCc1ccccc1 | 0.51% [8.5 µM] (active)

Row | SMILES | growth
21 | O=NNc1ccccn1 | 78.5% (inactive)
22 | O=c1[nH]c(=O)n(Cl)c(=O)n1Cl | 106% (inactive) and 117% (inactive)
23 | CN(C)CC1(N)C(=O)NC(=O)NC1=O | 94.6% (inactive)
24 | CCOC(=O)c1cncn1C(C)c1ccccc1 (stereo not given) | 97.6% (inactive)
25 | CCn1c2ccccc2c2cc(C(=O)c3ccc(C)c4ccccc34)ccc21 | 25.4% (inactive)
26 | CN(C)P1(N(C)C)=NP(N(C)C)(N(C)C)=NP(N(C)C)(N(C)C)=N1 | 106% (inactive)
27 | C=CCOC(=O)C(Br)CC (stereo not given) | 98% (inactive)
28 | CCN1CC2(CN(CC)C1=S)C(=O)NC(=O)NC2=O | 116% (inactive)
29 | COc1ccc(N(CC(=O)NCCC[Te]c2ccccc2)C(=O)CCSC2=C(C)C(=O)c3ccccc3C2=O)cc1 | -58.1% (active)
30 | CCCCCCCCCCCCCCCCCCn1cc[n+](C)c1 | -42.3% (active) and -20.4% (active)
31 | O=c1c2ccccc2nc(-c2ccccc2Cl)n1-c1nnc(C(F)(F)F)s1 | 19.7% (inactive)
32 | O=C1CCCCC1CN1CCCCC1 (stereo not given) | 112% (inactive)
33 | O=C(O)C(Br)CBr (stereo not given) | 94.8% (inactive)
34 | COc1ccc2c(c1)c(C1(O)CC(CSC#N)OC1=O)cn2C(=O)c1ccc(Cl)cc1 (stereo not given) | 109% (inactive)
35 | C[C@@]1(CCCCCCCCCc2ccc(O)cc2)C[C@]2(C)OC(=O)C[C@@H]2OO1 | 64.8% (inactive)
36 | Nc1ccc(P(=O)(O)O)cc1 | 104% (inactive) and 92.6% (inactive)
37 | CCOC(=O)[C@@H](C)C[C@H](Cc1ccccc1)NC(=O)c1csc([C@@H](C[C@H](C(C)C)N(C)C(=O)[C@@H](NC(=O)[C@H]2C[C@H](O)CCN2C)C(C)C)OC(C)=O)n1 | 21.8% (inactive)
38 | N#CC1(c2ccccc2)CCN(Cc2ccccc2)CC1 | 90.2% (inactive)
39 | Oc1cc[c]([Hg][Cl])cc1 | 93.6% (inactive)
40 | CC(=O)OC1CCC2(C)C(CCC3C2CC(=O)C2(C)C3CC(Sc3ccc(N(CCCl)CCCl)cc3)C2C(C)=O)C1 (stereo not given) | 86.6% (inactive)

Source: PubChem BioAssay (NCI)
